The panel holds about 83,000 compounds, 20% with a hit somewhere; the sample as a whole holds those more often.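 Single-dose data. Exposure time 48 hours. Values below 10 considered active.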 Unmarked numbers belong to inactive results. Active and inactive are the calls of the source.

Here are results for 8 molecules from PubChem BioAssay (NCI).

Test in all cases: NCI-60 one-dose screen, 48 h (100 = growth as untreated, 0 = no growth, -100 = all killed)
Holding throughout (conditions): 10 µM unless noted

The subject of test [1] is NCI-H23 lung.
Test [2] relates to NCI-H226 lung.
In test [3] the test system is NCI-H322M lung.
Test [4] concerns HOP-62 NSCLC.
The subject of test [5] is NCI-H460 lung.
In test [6] the test system is HOP-92 NSCLC.
Test [7] has as its system NCI-H522 lung.
Test [8] concerns A549/ATCC NSCLC.
The test system of test [9] is 786-0 renal.
Test [10] concerns COLO 205 colon.
Test [11] concerns DU-145 prostate.
Test [12] deals with K-562 leukemia.
The test system of test [13] is MALME-3M melanoma.
Test [14] deals with MDA-MB-231 breast.
Test [15] concerns RXF 393 renal.
The subject of test [16] is SF-268 CNS.
The test system of test [17] is SF-295 CNS.
The subject of test [18] is SF-539 CNS.
Test [19] relates to UACC-257 melanoma.
The subject of test [20] is M14 melanoma.

`COC(=O)CCCCCCCCC1(C)C=CC(C(C)O)=CC1` (stereo not given): the growth in test [1] is 96.2%; in test [2] it was 97%; in test [3] it was 109%; in [4] it was 101%; in test [5], 111%; in [6] it was 93.2%. Moreover, the growth in test [7] was 89%; in [8], 94%; in test [9], 108%; in [10], 111%; in test [11] it was 110%; in test [12] it was 84.5%. The growth in test [13] is 105%; in test [14], 110%; in [15] it was 107%; in [16] it was 105%; in [17], 109%; in [18], 112%. Further, the values for the growth in test [19] and in [20] were 108% and 110%, respectively.
Consider `COc1ccc(/C=N/C2=C(C#N)C(c3ccccc3[N+](=O)[O-])c3ccc4ccccc4c3O2)cc1` (stereo not given), for which the growth is 79% in test [1]; 70.4% in test [2]; 90.6% in test [3]; 103% in test [4]; 91.4% in test [5]; 97.1% in test [6]. In addition, the growth in test [7] was 88.1%; in test [8] it was 99.8%; in test [9], 101%; in test [10] it was 104%; in test [11], 100%; in [12], 80.2%. The growth in test [13] is 89.8%; in test [14] it was 77.7%; in [15], 109%; in test [16], 87.4%; in test [17] it was 94.9%; in test [18], 97.3%. The growth is 102% in test [19] and 90.4% in test [20].
In the case of `COc1ccc(C(=O)c2cc(C)c(OC)c(C)c2)c(OC)c1N(C(=O)C(Cl)Cl)C(=O)C(Cl)Cl`, the growth in test [1] is 21.9%; in test [2], 15.9%; in test [3], 41.5%; in [4], 17.7%; in [5], 2% (active); in test [6], 2.49% (active). In addition, the growth was 11% in test [7]; 13.6% in test [8]; 14.1% in test [9]; -34.6% (active) in [10]; 1.52% (active) in test [11]; 8.2% (active) in test [12]. Besides, the growth was 58.2% in [13]; 13.2% in test [14]; 41.2% in test [15]; 30.6% in test [16]; 7.31% (active) in [17]; -16% (active) in test [18]. The results for the growth in test [19] and in test [20] were 48.3% and -14.8% (active), respectively.
In the case of `C=C1C(=O)O[C@H]2[C@H]1CC/C(CNC(=O)/C=C/c1ccccc1F)=C\CC[C@@]1(C)O[C@@H]21`, the growth in test [1] is 64.8%; in test [2], 71.9%; in test [3] it was 73.9%; in [4], 74.5%; in test [5], 56.2%; in test [6] it was -28.2% (active). Also, the growth in test [7] was -73.5% (active); in test [8], 52.9%; in test [9], -58.4% (active); in test [10], -45% (active); in test [11] it was 4.9% (active); in [12] it was 2.05% (active). The growth in test [13] is -43.9% (active); in test [14] it was 16.9%; in [15] it was -90.5% (active); in test [16], 47.4%; in [17] it was 75.1%; in test [18], -50.4% (active). In addition, the values for the growth in test [19] and in [20] were -6.45% (active) and -32.5% (active), respectively.
Take `CCCCCCCCCCCC(=O)C(CCCCCCCCCC)C(=O)Nc1ccccc1` (stereo not given): the growth in test [1] was 95.8%; in test [2], 97.1%; in [3] it was 90.6%; in test [4], 96.8%; in test [5] it was 111%; in test [6], 102%. Moreover, the growth in [7] is 89.4%; in [8], 91.2%; in test [9], 107%; in test [10] it was 108%; in test [11], 104%; in test [12] it was 104%. For the same molecule, the growth in test [13] was 105%; in test [14], 91.2%; in test [15], 116%; in test [16] it was 104%; in test [17], 102%; in test [18] it was 98.2%. The growth was 92.9% in [19] and 103% in test [20].
For `CCCCCCOc1ccc(/C=N/Nc2cc(C)nc3ccc(Br)cc23)cc1`, the growth in test [1] was 14%; in [2], 71.1%; in test [3] it was -73.7% (active); in [4], -65.4% (active); in [5], -72% (active); in test [6] it was 34.5%. The growth in test [7] was -61.4% (active); in [8], -59.5% (active); in [9], -87.7% (active); in test [10], -51.8% (active); in test [11], -82.9% (active); in [12], -64.5% (active). For the same molecule, the growth is -82.3% (active) in test [13]; -88.9% (active) in test [14]; -97.3% (active) in test [15]; -1.78% (active) in test [16]; -83.3% (active) in [17]; -84.8% (active) in test [18]. Moreover, the growth in test [19] is 117%; in test [20] it was -44.4% (active).
As to `CCCC/C(=N\N=C(N)N)c1ccc(F)cc1`, the growth is 34.9% in test [1]; 31.6% in [2]; 61.5% in test [3]; 27.9% in test [4]; 16.2% in [5]; 31.4% in [6]. The growth was 10.2% in [7]; 31.8% in test [8]; 26.8% in [9]; 8.47% (active) in test [10]; 44.1% in test [11]; 10.4% in [12]. Also, the growth is 40.6% in [13]; 59.3% in test [14]; -5.71% (active) in [15]; 45.2% in test [16]; 18.4% in test [17]; 11.7% in test [18]. In addition, the growth in [19] was 44.1%; in test [20], 13.7%.
Consider `COc1cc(CCNc2nc3cc(N)cc(N)c3nc2-c2ccccc2)cc(OC)c1`, for which the growth in test [1] is 19.3%; in test [2], 90.5%; in test [3] it was 23.8%; in test [4], -35.1% (active); in test [5] it was 34.1%; in [6] it was -71.2% (active). Also, the growth is -65.1% (active) in [7]; 78.3% in test [8]; -60% (active) in test [9]; -60.8% (active) in test [10]; 85.7% in test [11]; -71.2% (active) in test [12]. The growth is -66.4% (active) in test [13]; -22.6% (active) in test [14]; -64.4% (active) in test [15]; 7.74% (active) in test [16]; 60.8% in test [17]; -31.7% (active) in test [18]. Also, the growth is 88.9% in test [19] and -32.8% (active) in test [20].
